{
  "source": "PubChem BioAssay AID1159580",
  "about": "(chemical genetic matrix, 2015)",
  "assay": "chemical genetic growth profiling, strain panel (AID 1159580);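 also: tested at 20 µM; growth read once vehicle control cultures reached saturation at 30 °C; 1 = growth at the plate median or of vehicle wells; lower values mean less growth of the strain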",
  "conditions": "growth OD",
  "key": {"[1]": {"conditions": "S. cerevisiae deletion strains, locus YAL013W, strain DEP1, active compounds read low"}, "[2]": {"conditions": "S. cerevisiae deletion strains, locus YGR078C, strain PAC10, active compounds read low"}, "[3]": {"conditions": "S. cerevisiae deletion strains, locus YJR075W, strain HOC1, active compounds read low"}, "[4]": {"conditions": "S. cerevisiae deletion strains, locus YMR263W, strain SAP30, active compounds read low"}, "[5]": {"conditions": "S. cerevisiae deletion strains, locus YNL153C, strain GIM3, active compounds read low"}, "[6]": {"conditions": "S. cerevisiae deletion strains, locus YNL322C, strain KRE1, active compounds read low"}, "[7]": {"conditions": "S. cerevisiae deletion strains, locus YBR229C, strain ROT2, active compounds read low"}, "[8]": {"conditions": "S. cerevisiae deletion strains, locus YCL061C, strain MRC1, active compounds read low"}, "[9]": {"conditions": "S. cerevisiae deletion strains, locus YDL101C, strain DUN1, active compounds read low"}, "[10]": {"conditions": "S. cerevisiae deletion strains, locus YDL134C, strain PPH21, active compounds read low"}, "[11]": {"conditions": "S. cerevisiae deletion strains, locus YDR150W, strain NUM1, active compounds read low"}, "[12]": {"conditions": "S. cerevisiae deletion strains, locus YEL061C, strain CIN8, active compounds read low"}, "[13]": {"conditions": "S. cerevisiae deletion strains, locus YHR030C, strain SLT2, active compounds read low"}, "[14]": {"conditions": "S. cerevisiae deletion strains, locus YHR087W, strain rtc3, active compounds read low"}, "[15]": {"conditions": "S. cerevisiae deletion strains, locus YJL187C, strain SWE1, active compounds read low"}, "[16]": {"conditions": "S. cerevisiae deletion strains, locus YJR043C, strain POL32, active compounds read low"}, "[17]": {"conditions": "S. cerevisiae deletion strains, locus YLR039C, strain RIC1, active compounds read low"}, "[18]": {"conditions": "S. cerevisiae deletion strains, locus YLR058C, strain SHM2 (second series), active compounds read low"}, "[19]": {"conditions": "S. cerevisiae deletion strains, locus YLR085C, strain ARP6, active compounds read low"}, "[20]": {"conditions": "S. cerevisiae deletion strains, locus YLR262C, strain YPT6, active compounds read low"}, "[21]": {"conditions": "S. cerevisiae deletion strains, locus YML094W, strain GIM5, active compounds read low"}, "[22]": {"conditions": "S. cerevisiae deletion strains, locus YMR219W, strain ESC1, active compounds read low"}, "[23]": {"conditions": "S. cerevisiae deletion strains, locus YNL298W, strain CLA4 (second series), active compounds read low"}, "[24]": {"conditions": "S. cerevisiae deletion strains, locus YNR030W, strain Alg12, active compounds read low"}, "[25]": {"conditions": "S. cerevisiae deletion strains, locus YPL055C, strain LGE1, active compounds read low"}, "[26]": {"conditions": "S. cerevisiae deletion strains, locus YPL241C, strain CIN2, active compounds read low"}, "[27]": {"conditions": "S. cerevisiae deletion strains, locus YPR135W, strain CTF4, active compounds read low"}, "[28]": {"conditions": "S. cerevisiae strains, strain wild type, active compounds read low"}},
  "note": "Hit rate of the full screen: of about 5,500 compounds, about 2,000 (36%) were called active. Roughly 18% stayed inconclusive and do not appear here. Some of the results follow. A number with no mark means an inactive call. Rule as the data show it: active = normalized growth mostly below about 0.91 (no sharp cut-off); inconclusive = no clear call, values can overlap the other calls; inactive = mostly above about 0.92.",
  "data": [
    {"smiles": "COc1ccccc1N1CCN(CCCCNS(=O)(=O)c2cccc3c(N(C)C)cccc23)CC1", "values": [
      {"measurement": "normalized growth", "setting": "[1]", "value": 0.944},
      {"measurement": "normalized growth", "setting": "S. cerevisiae deletion strains, locus YAL040C, strain CLN3, active compounds read low", "value": 0.979},
      {"measurement": "normalized growth", "setting": "S. cerevisiae deletion strains, locus YCL061C, strain MRC1 (second series), active compounds read low", "value": 0.976},
      {"measurement": "normalized growth", "setting": "S. cerevisiae deletion strains, locus YDR363W, strain ESC2, active compounds read low", "value": 0.939},
      {"measurement": "normalized growth", "setting": "S. cerevisiae deletion strains, locus YER002W, strain NOP16, active compounds read low", "value": 0.999},
      {"measurement": "normalized growth", "setting": "[2]", "value": 0.997},
      {"measurement": "normalized growth", "setting": "[3]", "value": 0.955},
      {"measurement": "normalized growth", "setting": "[4]", "value": 0.979},
      {"measurement": "normalized growth", "setting": "S. cerevisiae deletion strains, locus YMR307W, strain GAS1, active compounds read low", "value": 0.994},
      {"measurement": "normalized growth", "setting": "[5]", "value": 0.989},
      {"measurement": "normalized growth", "setting": "S. cerevisiae deletion strains, locus YNL175C, strain NOP13, active compounds read low", "value": 1.02},
      {"measurement": "normalized growth", "setting": "S. cerevisiae deletion strains, locus YNL197C, strain WHI3, active compounds read low", "value": 0.99},
      {"measurement": "normalized growth", "setting": "S. cerevisiae deletion strains, locus YNL224C, strain SQS1, active compounds read low", "value": 1.04},
      {"measurement": "normalized growth", "setting": "[6]", "value": 0.951},
      {"measurement": "normalized growth", "setting": "S. cerevisiae deletion strains, locus YOR083W, strain WHI5 (second series), active compounds read low", "value": 1.02}
    ]},
    {"smiles": "NNC(=O)c1cnn(-c2ccc(Cl)cc2)c1C(F)(F)F", "values": [
      {"measurement": "normalized growth", "setting": "[1]", "value": 0.992},
      {"measurement": "normalized growth", "setting": "[7]", "value": 0.996},
      {"measurement": "normalized growth", "setting": "[8]", "value": 0.983},
      {"measurement": "normalized growth", "setting": "[9]", "value": 0.993},
      {"measurement": "normalized growth", "setting": "[10]", "value": 1.03},
      {"measurement": "normalized growth", "setting": "[11]", "value": 0.94},
      {"measurement": "normalized growth", "setting": "[12]", "value": 0.998},
      {"measurement": "normalized growth", "setting": "[2]", "value": 1.01},
      {"measurement": "normalized growth", "setting": "[13]", "value": 0.976},
      {"measurement": "normalized growth", "setting": "[14]", "value": 0.986},
      {"measurement": "normalized growth", "setting": "[15]", "value": 1},
      {"measurement": "normalized growth", "setting": "[16]", "value": 0.946},
      {"measurement": "normalized growth", "setting": "[3]", "value": 1.01},
      {"measurement": "normalized growth", "setting": "[17]", "value": 0.909},
      {"measurement": "normalized growth", "setting": "[18]", "value": 1},
      {"measurement": "normalized growth", "setting": "[19]", "value": 0.976},
      {"measurement": "normalized growth", "setting": "[20]", "value": 1.01},
      {"measurement": "normalized growth", "setting": "[21]", "value": 0.967},
      {"measurement": "normalized growth", "setting": "[22]", "value": 0.998},
      {"measurement": "normalized growth", "setting": "[4]", "value": 0.977},
      {"measurement": "normalized growth", "setting": "[5]", "value": 1},
      {"measurement": "normalized growth", "setting": "[23]", "value": 1.01},
      {"measurement": "normalized growth", "setting": "[6]", "value": 1},
      {"measurement": "normalized growth", "setting": "[24]", "value": 1.03},
      {"measurement": "normalized growth", "setting": "S. cerevisiae deletion strains, locus YOL006C, strain TOP1, active compounds read low", "value": 1.02},
      {"measurement": "normalized growth", "setting": "[25]", "value": 0.883},
      {"measurement": "normalized growth", "setting": "[26]", "value": 0.989},
      {"measurement": "normalized growth", "setting": "[27]", "value": 0.916},
      {"measurement": "normalized growth", "setting": "[28]", "value": 1.01}
    ]},
    {"smiles": "CCOC(=O)c1cnn(-c2ccc(F)cc2)c1N", "values": [
      {"measurement": "normalized growth", "setting": "[1]", "value": 0.99},
      {"measurement": "normalized growth", "setting": "[7]", "value": 0.992},
      {"measurement": "normalized growth", "setting": "[9]", "value": 0.984},
      {"measurement": "normalized growth", "setting": "[10]", "value": 1},
      {"measurement": "normalized growth", "setting": "[11]", "value": 0.866},
      {"measurement": "normalized growth", "setting": "[12]", "value": 0.984},
      {"measurement": "normalized growth", "setting": "[2]", "value": 0.998},
      {"measurement": "normalized growth", "setting": "S. cerevisiae deletion strains, locus YGR229C, strain SMI1, active compounds read low", "value": 0.987},
      {"measurement": "normalized growth", "setting": "[13]", "value": 1.07},
      {"measurement": "normalized growth", "setting": "[14]", "value": 0.967},
      {"measurement": "normalized growth", "setting": "[15]", "value": 0.989},
      {"measurement": "normalized growth", "setting": "[16]", "value": 0.994},
      {"measurement": "normalized growth", "setting": "[3]", "value": 0.9},
      {"measurement": "normalized growth", "setting": "[17]", "value": 1.04},
      {"measurement": "normalized growth", "setting": "[18]", "value": 0.995},
      {"measurement": "normalized growth", "setting": "[19]", "value": 0.919},
      {"measurement": "normalized growth", "setting": "[20]", "value": 1.04},
      {"measurement": "normalized growth", "setting": "[21]", "value": 0.938},
      {"measurement": "normalized growth", "setting": "[22]", "value": 0.995},
      {"measurement": "normalized growth", "setting": "[4]", "value": 0.991},
      {"measurement": "normalized growth", "setting": "[5]", "value": 0.974},
      {"measurement": "normalized growth", "setting": "[23]", "value": 0.966},
      {"measurement": "normalized growth", "setting": "[6]", "value": 0.987},
      {"measurement": "normalized growth", "setting": "[24]", "value": 0.973},
      {"measurement": "normalized growth", "setting": "[25]", "value": 0.869},
      {"measurement": "normalized growth", "setting": "[26]", "value": 1.06},
      {"measurement": "normalized growth", "setting": "[27]", "value": 0.844},
      {"measurement": "normalized growth", "setting": "[28]", "value": 0.993}
    ]},
    {"smiles": "CCOC(=O)c1cnn(-c2ccc(N)cc2)c1C(F)(F)F", "values": [
      {"measurement": "normalized growth", "setting": "[1]", "value": 0.979},
      {"measurement": "normalized growth", "setting": "[7]", "value": 0.992},
      {"measurement": "normalized growth", "setting": "[8]", "value": 0.979},
      {"measurement": "normalized growth", "setting": "[9]", "value": 0.992},
      {"measurement": "normalized growth", "setting": "[11]", "value": 1.02},
      {"measurement": "normalized growth", "setting": "[12]", "value": 0.918},
      {"measurement": "normalized growth", "setting": "[2]", "value": 1.01},
      {"measurement": "normalized growth", "setting": "[13]", "value": "0.378 (active)"},
      {"measurement": "normalized growth", "setting": "[14]", "value": 1.02},
      {"measurement": "normalized growth", "setting": "[16]", "value": 0.983},
      {"measurement": "normalized growth", "setting": "[3]", "value": 1.04},
      {"measurement": "normalized growth", "setting": "[17]", "value": "0.429 (active)"},
      {"measurement": "normalized growth", "setting": "[18]", "value": 0.996},
      {"measurement": "normalized growth", "setting": "[19]", "value": "0.695 (active)"},
      {"measurement": "normalized growth", "setting": "[20]", "value": "0.472 (active)"},
      {"measurement": "normalized growth", "setting": "[21]", "value": "0.848 (active)"},
      {"measurement": "normalized growth", "setting": "[22]", "value": 0.99},
      {"measurement": "normalized growth", "setting": "[4]", "value": 0.994},
      {"measurement": "normalized growth", "setting": "[5]", "value": 0.984},
      {"measurement": "normalized growth", "setting": "[23]", "value": 0.861},
      {"measurement": "normalized growth", "setting": "[6]", "value": 1.01},
      {"measurement": "normalized growth", "setting": "[24]", "value": 0.936},
      {"measurement": "normalized growth", "setting": "[25]", "value": 0.91},
      {"measurement": "normalized growth", "setting": "[26]", "value": 0.871},
      {"measurement": "normalized growth", "setting": "[27]", "value": 0.797},
      {"measurement": "normalized growth", "setting": "[28]", "value": 0.977}
    ]}
  ]
}
